According to article PMC5540273 (PLoS ONE, 2017):

System: RIPK5
Settings: concentration: 1 μM, replicates: in singlicate; n = 1
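Note: KINOMEscan kinase panel screen.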

Row | SMILES | %Inh [%]
1 | O=C(Nc1n[nH]c2nc(-c3ccco3)c(Br)cc12)C1CCN(Cc2ccccc2)C1.O=C(O)[C@H](O)[C@@H](O)C(=O)O (stereo not shown) [SB-742034] | 29
2 | Cn1cnc2c(N)ncnc21 [SKF-97623] | 0
3 | COc1ccc(Nc2nccc(-c3ccc(NC(=O)c4cc5cc(F)ccc5[nH]4)cc3)n2)cc1 [GSK1229496] | 0
4 | CNC(=O)c1ccc(C)c(-n2c(C)cc(OCc3ccc(F)cc3F)c(Br)c2=O)c1 | 0
5 | Nc1nccc(-c2c(-c3ccc(F)cc3)ncn2C2CCN(Cc3ccccc3)CC2)n1 [SB-219980] | 34
6 | Cc1ccc(NC(=O)Nc2ccccc2)cc1-c1ccc(C(=O)Nc2ccncc2)cc1 [GSK1398471] | 0
7 | Fc1ccc(-c2nc[nH]c2-c2ccncc2)cc1 [SB-217360] | 31
8 | CC(C)c1cc(-c2ccc3c(N)n[nH]c3c2)nc(N)n1 [GSK2250882] | 0
9 | Fc1ccc(-c2nc3n(c2-c2ccncc2)CCS3)cc1 [GI98581] | 0
10 | CCc1ccc(-c2ccc3c(c2)-c2n[nH]cc2S(=O)(=O)N3C)cc1 | 0
11 | COc1ccc(CSc2nnc(-c3ccc4c(c3)CCO4)o2)cc1 | 0
12 | CSc1ccc(-c2nc3n(c2-c2ccncc2)CCC3)cc1 [SKF-105561] | 17
13 | COc1cccc(NC(=O)Nc2ccc(C)c(-c3ccc(C(=O)Nc4ccncc4)cc3)c2)c1 [GSK1398474] | 0
14 | O=c1cc(N2CCOCC2)nc2n(Cc3cccc(Cl)c3Cl)c3ccccc3n12 [GSK2299009] | 0
15 | COC(=O)c1cccc(NC(=O)NC2CCN(c3ccnc(Nc4ccc(F)cc4)n3)C2)c1 (stereo not shown) [GSK1379725] | 0
16 | O=C(Nc1n[nH]c2nc(-c3cccs3)c(Br)cc12)C1CC1 [SB-735297] | 3
17 | CC(=O)c1c(C)c2cnc(Nc3ccc(N4CCNCC4)cn3)nc2n(C2CCCC2)c1=O | 0
18 | CN1c2ccc(-c3ccc(C(N)=O)cc3)cc2-c2[nH]ncc2S1(=O)=O | 0
19 | CNc1cc(-c2ccc3c(N)n[nH]c3c2)nc(N)n1 [GSK2224810] | 0

Row | SMILES | %Inh [%]
20 | Cn1cncc1C(=O)NC1CCN(c2ccnc(Nc3ccc(F)cc3)n2)C1 (stereo not shown) [GSK1379717] | 20
21 | Cn1cncc1-c1cc2c(Nc3ccc(OCc4ccccc4)cc3)ncnc2cn1 [GW281179] | 0
22 | COc1ccc(-c2coc3ccc(-c4nnc(C)o4)cc23)cc1 | 0
23 | Cc1ccc(NC(=O)Nc2ccc(Cl)cc2)cc1-c1ccc(C(=O)Nc2ccncc2)cc1 [GSK1398472] | 6
24 | CC(=O)c1c(C)c2cnc(Nc3ccn(C)n3)nc2n(C2CCCC2)c1=O | 0
25 | COc1ccc(Nc2nccc(N3CCC(NC(=O)c4cc5ccccc5s4)C3)n2)cc1 (stereo not shown) [GSK1379738] | 7
26 | Cc1nccc(-c2c(-c3ccc(F)cc3)ncn2CCCN2CCOCC2)n1.Cl [SB-282975] | 13
27 | CC[C@@H]1CO[C@H](C(=O)Nc2ccccc2)CN1c1cc(-c2ccc3c(N)n[nH]c3c2)nc(NC)n1 [GSK2376236] | 8
28 | NS(=O)(=O)c1cccc(N/C=C2\C(=O)Nc3ccc(S(=O)(=O)Cc4c(Cl)cccc4Cl)cc32)c1 [GSK398099] | 0
29 | Nc1cccc(-c2ccc3c(N)n[nH]c3c2)n1 [GSK2192730] | 0
30 | CCCCc1nn2ncccc2c1-c1ccnc(NC2CC2)n1 [GW684374] | 5
31 | CNc1nc(-c2ccc3c(N)n[nH]c3c2)cc(N2C[C@@H](C(=O)NC3CCCCC3)OC[C@H]2C)n1 [GSK2375584] | 1
32 | COc1cccc(C2=C(Nc3cc(Cl)c(O)c(Cl)c3)C(=O)NC2=O)c1 [SB-390767] | 7
33 | COc1ccc(CSc2nnc(-c3ccc4ncsc4c3)o2)cc1C(F)(F)F | 0
34 | Cc1c(Cn2c(C)c(C)n3c(=O)cc(N4CCOCC4)nc23)cccc1C(F)(F)F [GSK2328680] | 67
35 | CNc1nc(-c2ccc3c(N)n[nH]c3c2)cc(N2C[C@@H](C(=O)Nc3ccccc3)CC[C@H]2C)n1 [GSK2298859] | 0
36 | Cc1ccccc1-c1cc(-c2c[nH]nc2-c2ccccn2)ccn1 [GW680061] | 0
37 | COc1ccc(Nc2nccc(NCCNC(=O)Nc3cc(C)ccc3C)n2)cc1 [GSK1379899] | 0
